Measurements as given in PubChem BioAssay AID1362 (SRMLSC, 2008).
Hit rate of the full screen: of about 190,000 compounds, about 4,000 (2.1%) were called active. Rule as the data show it: active = inhibition above about 58%; inactive = the rest, inconclusive results apart; tested in S. cerevisiae. The list comes from a sample in which actives are over-represented; it also holds similar structures and randomly drawn compounds.

Assay: growth inhibition of WT strain, primary screen, mitochondrial fusion inhibitor project, WT and mutant strains, chemical genetic (AID 1362)
Settings: mitochondrial fusion phenotypic screen, at 10 µM
[1] = WT strain, growth inhibition, stronger effect = higher value

| Structure (SMILES) | inhibition [1] | inhibition (mutant strain inhibition) |
| --- | --- | --- |
| CC(c1ccccc1)(c1ccccc1)c1ccncc1 | 26.6% (inactive) | 19.3% |
| O=C(OCCN1CCOCC1)C1(c2ccccc2)CCCC1 | 8.37% (inactive) | 10.3% |
| COP(=O)(OC)C(NC(=O)c1ccc(C)cc1)C(Cl)(Cl)Cl (stereo not given) | 3.22% (inactive) | 7.65% |
| CCOC(=O)C1(CCc2ccccc2)CCN(Cc2ccco2)CC1 | 12.8% (inactive) | 4.98% |
| COP(=O)(NS(=O)(=O)c1ccccc1)OC | -9.16% (inactive) | -1.53% |
| CC(C(=O)Nc1ccc(Cl)cc1Cl)N1CC=C(c2ccccc2)CC1 (stereo not given) | 70.9% (active) | 1.22% |
| O=C(Cn1c(=O)n(CC2CS2)c2ccccc21)N1CCCCC1 (stereo not given) | 0.43% (inactive) | -0.1% |
| CCCOC(=O)C1C2c3ccccc3C(c3ccccc32)C1C(=O)O (stereo not given) | -5.35% (inactive) | -6.76% |
| O=C(CCN1CCCCC1)NCC(=O)Nc1ccc(Br)cc1C(=O)c1ccccc1 | 7.53% (inactive) | 1.33% |
| CC1=CC(=Cc2sc3ccccc3[n+]2C)C=C(C)O1 | 65.7% (active) | 63.1% |
| Cc1cc(C=C2C(=O)NC(=O)NC2=O)c(C)n1-c1ccncc1 | -0.16% (inactive) | -6.83% |
| CN1CCN(C(=S)SCC(=O)Nc2ccc(Cl)cc2C(=O)c2ccccc2)CC1 | 7.01% (inactive) | 6.59% |
| COc1ccccc1N=Nc1c(O)[nH]c(=S)[nH]c1=O | 4.7% (inactive) | 1.05% |
| O=C(COC(=O)c1ccccc1)Nc1ccc(Cl)cc1C(=O)c1ccccc1 | 16.3% (inactive) | 10.6% |
| O=C(CN1CCCCC1)Nc1ccc(Br)cc1C(=O)c1ccccc1Cl | 74.3% (active) | 9.62% |
